The source made the active and inactive calls.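 The calls were made as follows, unless noted: active = normalized viability below 100% at a tested concentration; inactive = the rest.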
Tests used:
[1] = stimulators of nuclear beta-catenin in C2C12, primary screen, imaging, WNT3A-conditioned medium, mouse C2C12, NPC library (AID 1117326; in the data active = nuclear beta-catenin stimulation mostly above about 4.2%, no sharp cut-off; inactive = mostly below about 10%); conditions: stronger effect = higher value
[2] = stimulators of insulin release from INS-1E, primary screen, cell-based, 5 mM glucose, NPC library (AID 1117329;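 active = compound raises insulin release from rat beta cells at 5 mM glucose, no numeric limit stated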); conditions: rat INS-1E insulin secretion, at 10 µM, stronger effect = higher value
[3] = growth inhibition of GSK3B-pretreated HCT116 cells – cell-based, CellTiter-Glo, 0.2 to 20 µM (AID 1117336;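 active = compounds lowering colon cancer cell viability after pretreatment blocking the GSK3B kinase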); conditions: HCT116 viability after GSK3B inhibitor, at 20 µM, stronger effect = higher value
[4] = inhibition of endothelial tube formation, primary screen, imaging, VEGF stimulated, CD31 staining, tube area, NPC library (AID 1117340;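 active = compound that reduces growth-factor-driven endothelial tube area in a mixed cell culture, no cutoff stated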); conditions: VEGF-stimulated ADSC/ECFC co-culture, at 10 µM, stronger effect = higher value
[5] = glucagon-like peptide 1 release enhancers, primary assay, NCI-H716 cell line, NPC library (AID 1117341;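 active = compound raises GLP1 secretion from the human gut endocrine cells, with no numeric limit stated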); conditions: NCI-H716 cells, at 10 µM, stronger effect = higher value
[6] = HCT116 colon cancer cell growth inhibition, primary screen, CellTiter-Glo luminescence, NPC library (AID 1117342;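 active = compounds that lower survival of HCT116 colon cancer cells in the luminescence readout, no numeric limit stated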); conditions: at 20 µM (top of the series)
[7] = CellTiter-Glo luminescent readout of SW480 viability loss, NPC library primary (AID 1117343;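 active = compounds that lower viability of the colon cancer cells in the luminescence readout, with no numeric limit stated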); conditions: CellTiter-Glo luminescence; at 20 µM (top of the series) unless noted
[8] = decreased DLD-1 cellular survival, CellTiter-Glo luminescent readout, NPC compound collection, primary HTS (AID 1117346;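 active = compounds that lower survival of DLD-1 colon cancer cells in the luminescence readout, no cutoff given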); conditions: DLD-1 viability, CellTiter-Glo luminescence; at 20 µM (top of the series)
[9] = sensitizers of A549 cells to miR-34 induction, primary screen, imaging, A549 dox-inducible miR-34, nuclei and caspase counts (AID 1347080;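 active = compounds whose cell count with miR-34 switched on is under 0.7 times the count with it off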); conditions: A549 miR-34 inducible, Hoechst nuclei count, 48 h
[10] = survival rescue of mitochondrial mutant cells in low glucose, primary screen, MELAS cybrids, Rieske KO mouse fibroblasts, CellTiter-Glo (AID 1508586;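 active = mean z-score across replicates of 1.96 or higher in either the MELAS or the Rieske mutant cell line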;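 also: z relative to plate mean and SD of compound and empty wells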)
[11] = ovarian cancer cell viability with rucaparib, profiling panel, oncology-focused library, rucaparib conditional (AID 1508598); conditions: patient-derived ovarian cancer cells, CellTiter-Glo viability, 144 h, stronger effect = lower value
[12] = tested on: Hepatitis C virus NS3 helicase; experiment: HCV NS3 helicase inhibitors, primary screen, biochemical, fluorescence polarization, LOPAC1280 library (AID 687035; in the data active = inhibition above about 37%); conditions: Purified HCV NS3 helicase, Cy5-dT15 ssDNA binding fluorescence polarization; stronger effect = higher value; concentration not given here
[13] = Cy5 fluorescence quenching or enhancement artefacts, artefact control for HCV NS3 helicase inhibitor project, biochemical, LOPAC1280 (AID 687037; call rule not given here); conditions: Cy5-DNA-NS3h complex fluorescence interference counterscreen
[14] = phospholipid biosynthesis inhibitors in animal cells, primary screen, cell-based, LOPAC library, screen 4 (AID 1347384; call rule not given here); conditions: phospholipid biosynthesis inhibition screen, at 10 µM
[15] = target: NAD(+) hydrolase SARM1 (Homo sapiens) (UniProt Q6SZW1); experiment: SARM1 TIR NADase inhibitors, cell lysate, NAD-Glo luminescence (AID 1508614;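 active = compound whose remaining NAD level is above about 45 nM, limit read from the data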;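 also: higher remaining NAD means stronger inhibition of SARM1 NADase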); conditions: SAM-TIR HEK293T lysate NADase, at 1 µM, stronger effect = higher value
Sequence of NAD(+) hydrolase SARM1 (Homo sapiens) (Q6SZW1 whole entry, looked up): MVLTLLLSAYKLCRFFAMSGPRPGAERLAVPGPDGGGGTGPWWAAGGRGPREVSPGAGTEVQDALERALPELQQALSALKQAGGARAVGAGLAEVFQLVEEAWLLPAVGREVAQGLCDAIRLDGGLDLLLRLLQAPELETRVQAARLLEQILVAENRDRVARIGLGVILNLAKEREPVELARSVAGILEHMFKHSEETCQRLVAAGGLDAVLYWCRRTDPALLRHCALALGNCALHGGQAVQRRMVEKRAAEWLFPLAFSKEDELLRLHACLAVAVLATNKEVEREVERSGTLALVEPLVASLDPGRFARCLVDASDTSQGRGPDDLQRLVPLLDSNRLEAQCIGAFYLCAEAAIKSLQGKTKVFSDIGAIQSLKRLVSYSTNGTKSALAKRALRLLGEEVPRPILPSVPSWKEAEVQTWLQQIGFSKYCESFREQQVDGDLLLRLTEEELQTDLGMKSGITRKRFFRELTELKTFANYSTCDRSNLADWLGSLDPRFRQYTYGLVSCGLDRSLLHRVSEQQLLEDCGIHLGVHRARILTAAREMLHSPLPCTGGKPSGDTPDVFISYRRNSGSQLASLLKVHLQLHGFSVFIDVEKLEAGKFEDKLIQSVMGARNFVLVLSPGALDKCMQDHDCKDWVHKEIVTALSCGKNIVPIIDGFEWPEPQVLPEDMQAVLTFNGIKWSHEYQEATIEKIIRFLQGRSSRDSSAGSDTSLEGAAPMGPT

[16] = viability rescue of complex I mutant cybrids, primary screen, cell-based, galactose medium, ATP luminescence (AID 1645843;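 active = z-score of at least 1.8 in each of two replicates, scored against plate mean and spread of sample wells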;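 also: positive z means more ATP and so rescue of galactose-driven cybrid death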); conditions: complex I mutant cybrid cells, 72 h, stronger effect = higher value
[17] = stronger effect = lower value, cell number ratio, induced over uninduced
[18] = measured here: relative caspase fold change +Dox/-Dox
[19] = measured here: total cells with miR-34 induction, stronger effect = lower value
[20] = measured here: total cells without miR-34 induction

Nc1cccc2c1CN(C1CCC(=O)NC1=O)C2=O (configuration not stated)
active: viability ([11]; at 0.00488 µM, OCI-P5x cells, without rucaparib) 95.9%
0.3%: nuclear beta-catenin stimulation ([1]; stimulation, at 2 µM)
inactive: nuclear beta-catenin stimulation ([1]; at 10 µM) 2% | insulin secretion stimulation [2] 1.3% | viability decrease [3] 0% | tube area decrease [4] -3.8% | GLP1 secretion stimulation [5] 0% | inhibition of viability [6] -8.6% | viability decrease (inhibition) [7] -19.5% | viability decrease (inhibition) [8] 1.2% | fold change [9, 17] 1.01 | z-score ([10]; MELAS cybrid survival, CellTiter-Glo 48 h, stronger effect = higher value) -0.434 | viability ([11]; at 0.000305 µM, OCI-C5x cells, with rucaparib 10 µM, 100% = cells with rucaparib alone) 116% | viability ([11]; at 0.000305 µM, OCI-C5x cells, without rucaparib) 116% | viability ([11]; at 0.000305 µM, OCI-P5x cells, with rucaparib 20 µM, 100% = cells with rucaparib alone) 126% | viability ([11]; at 0.000305 µM, OCI-P5x cells, without rucaparib) 106% | viability ([11]; at 0.00122 µM, OCI-C5x cells, with rucaparib 10 µM, 100% = cells with rucaparib alone) 122% | viability ([11]; at 0.00122 µM, OCI-C5x cells, without rucaparib) 116% | viability ([11]; at 0.00122 µM, OCI-P5x cells, with rucaparib 20 µM, 100% = cells with rucaparib alone) 130% | viability ([11]; at 0.00122 µM, OCI-P5x cells, without rucaparib) 105% | viability ([11]; at 0.00488 µM, OCI-C5x cells, with rucaparib 10 µM, 100% = cells with rucaparib alone) 126% | viability ([11]; at 0.00488 µM, OCI-C5x cells, without rucaparib) 115% | viability ([11]; at 0.00488 µM, OCI-P5x cells, with rucaparib 20 µM, 100% = cells with rucaparib alone) 123% | viability ([11]; at 0.0195 µM, OCI-C5x cells, with rucaparib 10 µM, 100% = cells with rucaparib alone) 113% | viability ([11]; at 0.0195 µM, OCI-C5x cells, without rucaparib) 114% | viability ([11]; at 0.0195 µM, OCI-P5x cells, with rucaparib 20 µM, 100% = cells with rucaparib alone) 125% | viability ([11]; at 0.0195 µM, OCI-P5x cells, without rucaparib) 107% | viability ([11]; at 0.0781 µM, OCI-C5x cells, with rucaparib 10 µM, 100% = cells with rucaparib alone) 120% | viability ([11]; at 0.0781 µM, OCI-C5x cells, without rucaparib) 132% | viability ([11]; at 0.0781 µM, OCI-P5x cells, with rucaparib 20 µM, 100% = cells with rucaparib alone) 133% | viability ([11]; at 0.0781 µM, OCI-P5x cells, without rucaparib) 109% | viability ([11]; at 0.313 µM, OCI-C5x cells, with rucaparib 10 µM, 100% = cells with rucaparib alone) 118% | viability ([11]; at 0.313 µM, OCI-C5x cells, without rucaparib) 117% | viability ([11]; at 0.313 µM, OCI-P5x cells, with rucaparib 20 µM, 100% = cells with rucaparib alone) 129% | viability ([11]; at 0.313 µM, OCI-P5x cells, without rucaparib) 109% | viability ([11]; at 1.25 µM, OCI-C5x cells, with rucaparib 10 µM, 100% = cells with rucaparib alone) 121% | viability ([11]; at 1.25 µM, OCI-C5x cells, without rucaparib) 119% | viability ([11]; at 1.25 µM, OCI-P5x cells, with rucaparib 20 µM, 100% = cells with rucaparib alone) 114% | viability ([11]; at 1.25 µM, OCI-P5x cells, without rucaparib) 103% | viability ([11]; at 5 µM, OCI-C5x cells, with rucaparib 10 µM, 100% = cells with rucaparib alone) 115% | viability ([11]; at 5 µM, OCI-C5x cells, without rucaparib) 117% | viability ([11]; at 5 µM, OCI-P5x cells, with rucaparib 20 µM, 100% = cells with rucaparib alone) 132% | viability ([11]; at 5 µM, OCI-P5x cells, without rucaparib) 110%
0.954: fold change [9, 18]
8240: cell count [9, 19]
8190: cell count [9, 20]
0.686: z-score ([10]; Rieske KO mouse fibroblast survival, CellTiter-Glo 72 h)

N[C@@H](CC(=O)O)C(=O)O
10800: cell count [9, 19]
-0.6%: nuclear beta-catenin stimulation ([1]; stimulation, at 2 µM)
1.56: fold change [9, 18]
inactive: inhibition [12] 0% | fluorescence ratio (interference) [13] 0.9 | nuclear beta-catenin stimulation ([1]; at 10 µM) 0% | insulin secretion stimulation [2] 1.3% | viability decrease [3] 7.1% | tube area decrease [4] -11.9% | GLP1 secretion stimulation [5] -0.5% | inhibition of viability [6] 1.9% | viability decrease (inhibition) [7] -18.5% | viability decrease (inhibition) [8] 1.6% | fold change [9, 17] 1 | outcome [14] | remaining NAD [15] 10 nM | z-score [16] 0.255
10700: cell count [9, 20]

CCNC(=O)N1CCN(CCCC(c2ccc(F)cc2)c2ccc(F)cc2)CC1
6940: cell count [9, 20]
6860: cell count [9, 19]
inactive: inhibition [12] -1% | fluorescence ratio (interference) [13] 1 | nuclear beta-catenin stimulation ([1]; at 10 µM) 0.3% | insulin secretion stimulation [2] 1.1% | tube area decrease [4] 17.1% | GLP1 secretion stimulation [5] 7.1% | fold change [9, 17] 0.987 | outcome [14] | z-score [16] -1.42
1.62: fold change [9, 18]
active: viability decrease [3] 50.7% | inhibition of viability [6] 85.2% | viability decrease (inhibition) [7] 119% | viability decrease (inhibition) [8] 57.7%
-1.1%: nuclear beta-catenin stimulation ([1]; stimulation, at 2 µM)

NC1[C@H]2CN(c3nc4c(cc3F)c(=O)c(C(=O)O)cn4-c3ccc(F)cc3F)C[C@@H]12 (some centres not stated)
2330: cell count [9, 20]
inactive: nuclear beta-catenin stimulation ([1]; at 10 µM) -0.6% | insulin secretion stimulation [2] 17.5% | tube area decrease [4] 26.1% | GLP1 secretion stimulation [5] -0.1% | fold change [9, 17] 1.35 | outcome [14]
0.5%: nuclear beta-catenin stimulation ([1]; stimulation, at 2 µM)
1.08: fold change [9, 18]
3150: cell count [9, 19]
active: viability decrease [3] 64.3% | inhibition of viability [6] 58.4% | viability decrease (inhibition) [7] 82.9% | viability decrease (inhibition) [8] 58.6% | z-score [16] 2.21

From PubChem BioAssay
